Laboratory results reported in PubChem BioAssay (NCI).
The panel holds about 79,000 compounds, 15% with a hit somewhere; the sample as a whole holds those more often. Activity calls are given as the source filed them. Cut-off read from the data, not from the text of the source: active = growth inhibition above about 70%; inactive = the rest.

How the values were obtained:
[1] = NCI Yeast Anticancer Drug Screen. Data for the rad52 strain (AID 147);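 note: 0% = growth of vehicle-treated control cultures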; conditions: S. cerevisiae rad52 mutant growth inhibition, stronger effect = higher value
Outline: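 Here a repair-compromised yeast strain receives each compound; its growth is then quantified and normalised to vehicle-only controls.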

[2] = NCI Yeast Anticancer Drug Screen. Data for the wt1 strain (AID 149);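 note: 0% = growth of vehicle-treated wt1 cultures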; conditions: S. cerevisiae wt1 strain (SPY 50644) growth inhibition, stronger effect = higher value
Outline: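 Compounds are added to wt1 yeast cultures. Growth is then measured. Inhibition is expressed relative to vehicle-treated controls.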

[3] = NCI Yeast Anticancer Drug Screen. Data for the rad50EPP+ strain (AID 151);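 note: 0% = growth of vehicle-treated control cultures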; conditions: S. cerevisiae rad50 mutant strain, stronger effect = higher value
Outline: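 Read-out is yeast growth inhibition relative to vehicle; cells used were the rad50EPP+ strain.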

[4] = NCI Yeast Anticancer Drug Screen. Data for the mgt1 strain (AID 153); conditions: S. cerevisiae mgt1 mutant growth inhibition, stronger effect = higher value
Outline: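 Measured: inhibition of mgt1 yeast growth by compound, normalized to vehicle-treated cultures.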

[5] = NCI Yeast Anticancer Drug Screen. Data for the rad50 strain (AID 155);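 note: 0% = growth of vehicle-only cultures of the same strain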; conditions: S. cerevisiae rad50 strain growth inhibition, stronger effect = higher value
Outline: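 Inhibition values express reduced yeast growth in compound-treated cultures relative to vehicle-treated controls.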

[6] = NCI Yeast Anticancer Drug Screen. Data for the mec2-1 strain (AID 157); conditions: S. cerevisiae mec2-1 strain, stronger effect = higher value
Outline: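 Using mec2-1 yeast: add compound, measure growth, express inhibition versus vehicle-treated cultures.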

[7] = NCI Yeast Anticancer Drug Screen. Data for the rad14 strain (AID 159);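 note: 0% = growth of vehicle-treated control cultures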; conditions: S. cerevisiae rad14 strain growth inhibition, stronger effect = higher value
Outline: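 A mutant yeast strain defective in DNA damage repair is treated with compound; inhibition of its growth is scored against untreated, vehicle-exposed cultures.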

[8] = NCI Yeast Anticancer Drug Screen. Data for the sgs1 mgt1 strain (AID 161);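 note: 0% = growth of cultures given vehicle only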; conditions: S. cerevisiae sgs1 mgt1 strain, stronger effect = higher value
Outline: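 Compounds are added to genetically altered yeast, and growth is compared with cultures given vehicle alone to give percent inhibition.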

[9] = NCI Yeast Anticancer Drug Screen. Data for the CLN2oe strain (AID 163);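 note: 0% = growth of vehicle-only control cultures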; conditions: S. cerevisiae CLN2oe strain, stronger effect = higher value
Outline: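 Whole-cell yeast growth assay. A strain engineered for altered cell-cycle control received compound, and inhibition relative to vehicle-treated cultures was recorded.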

[10] = NCI Yeast Anticancer Drug Screen. Data for the cln2 rad14 strain (AID 165);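 note: 0% = growth equal to vehicle treated cultures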; conditions: S. cerevisiae cln2 rad14 strain, stronger effect = higher value
Outline: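 Yeast strain cln2 rad14, bearing defects in cell cycle control and DNA repair, serves as the test system; values reflect growth inhibition compared with vehicle.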

[11] = NCI Yeast Anticancer Drug Screen. Data for the bub3 strain (AID 167); conditions: S. cerevisiae bub3 mutant strain, stronger effect = higher value
Outline: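 Steps: expose the mutant yeast strain to compound; grow alongside vehicle-treated cultures; measure growth; express inhibition against the vehicle cultures.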

[12] = NCI Yeast Anticancer Drug Screen. Data for the wt2 strain (AID 169);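 note: 0% = growth of vehicle-treated yeast cultures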; conditions: S. cerevisiae wt2 strain growth inhibition, stronger effect = higher value
Outline: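 Treated yeast vs. vehicle-treated yeast: growth inhibition determined.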

[13] = NCI Yeast Anticancer Drug Screen. Data for the mlh1 strain (AID 171);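 note: 0% = growth of vehicle-treated control cultures of the same strain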; conditions: S. cerevisiae mlh1 strain growth inhibition, stronger effect = higher value
Outline: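 A yeast strain with a defined genetic lesion serves as the test organism. Cultures receive compound or vehicle, and growth is measured.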

[14] = NCI Yeast Anticancer Drug Screen. Data for the mlh1 rad18 strain (AID 175); conditions: S. cerevisiae mlh1 rad18 strain growth inhibition, stronger effect = higher value
Outline: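 Steps: expose repair-defective yeast to compound; measure growth; express inhibition against vehicle-treated controls.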

[15] = NCI Yeast Anticancer Drug Screen. Data for the rad18 strain (AID 177); conditions: S. cerevisiae rad18 mutant growth inhibition, stronger effect = higher value
Outline: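 Measured value is growth inhibition of a yeast strain bearing a DNA repair alteration, referenced to vehicle-treated cells.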

[16] = at 5.0 µM (retest, dose inferred, filed as 0.5)
[17] = at 50.0 µM (retest, dose inferred, filed as 5.0)

Measured: growth inhibition

CCN(CC)C(=S)N/N=C(/C)c1cccc(/C(C)=N\NC(=S)N(CC)CC)n1
active: [1]; at 100.0 µM 90% | [2]; at 100.0 µM 87% | [3]; at 100.0 µM 79% | [4]; at 100.0 µM 91% | [5]; [17] 96% | [5]; at 100.0 µM 86% | [6]; [17] 95% | [6]; at 100.0 µM 86% | [7]; at 100.0 µM 92% | [8]; [17] 91% | [9]; at 100.0 µM 91% | [10]; [17] 91% | [11]; [17] 90% | [11]; at 100.0 µM 84% | [12]; at 100.0 µM 89% | [13]; at 100.0 µM 85% | [14]; [17] 92% | [14]; at 50.0 µM 70.7% | [15]; at 100.0 µM 91%
inactive: [1]; at 1.2 µM -24% | [1]; at 3.7 µM -15% | [1]; at 11.0 µM 7% | [1]; at 33.0 µM 43% | [2]; at 1.2 µM -4% | [2]; at 3.7 µM -12% | [2]; at 11.0 µM 11% | [2]; at 33.0 µM 60% | [3]; at 1.2 µM 16% | [3]; at 3.7 µM 6% | [3]; at 11.0 µM 31% | [3]; at 33.0 µM 48% | [4]; at 1.2 µM 0% | [4]; at 3.7 µM -14% | [4]; at 11.0 µM 0% | [4]; at 33.0 µM 61% | [5]; at 1.2 µM -17% | [5]; at 3.7 µM -25% | [5]; [16] -14% | [5]; at 11.0 µM -12% | [5]; at 33.0 µM 50% | [5]; at 50.0 µM 55.5% | [6]; at 1.2 µM -43% | [6]; at 3.7 µM -3% | [6]; [16] 12% | [6]; at 11.0 µM -8% | [6]; at 33.0 µM 52% | [6]; at 50.0 µM 69.1% | [7]; at 1.2 µM -6% | [7]; at 3.7 µM 10% | [7]; at 11.0 µM 2% | [7]; at 33.0 µM 46% | [8]; [16] -5% | [8]; at 50.0 µM 66.7% | [9]; at 1.2 µM 17% | [9]; at 3.7 µM 16% | [9]; at 11.0 µM 31% | [9]; at 33.0 µM 48% | [10]; [16] 21% | [10]; at 50.0 µM 34.5% | [11]; at 1.2 µM 7% | [11]; at 3.7 µM 13% | [11]; [16] 39% | [11]; at 11.0 µM 16% | [11]; at 33.0 µM 56% | [11]; at 50.0 µM 65.2% | [12]; at 1.2 µM 12% | [12]; at 3.7 µM 4% | [12]; at 11.0 µM 10% | [12]; at 33.0 µM 64% | [13]; at 1.2 µM -12% | [13]; at 3.7 µM -7% | [13]; at 11.0 µM 9% | [13]; at 33.0 µM 52% | [14]; [16] 39% | [15]; at 1.2 µM -1% | [15]; at 3.7 µM 9% | [15]; at 11.0 µM 23% | [15]; at 33.0 µM 59%
